Records with an inconclusive call do not appear. More than one record can exist for a structure, and the calls need not agree. Activity calls are given as the source filed them. How the source made its calls, unless noted: active means hit-call score of the fitted dose curve at least 0.9, where 1 is the maximum; inactive means score below 0.9.
Assays:
[1] = read-out: Interleukin-8 (IL8), CXCL8 (gene 3576); experiment: BSK_3C_IL8: BioMAP Diversity Plus: 3C Assay for Interleukin-8 (IL8) Biomarker Activity (AID 2283020); settings: primary human endothelial cells (HUVEC); actives raise or lower the signal
Method in brief: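 IL-8 was measured by ELISA in HUVEC cultures 24 h after chemical dosing, with gain or loss of signal fitted relative to DMSO. Parallel SRB total-protein staining tracked overt cytotoxicity.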

[2] = BSK_3C_SRB: Viability Assessment in the BioMAP Diversity Plus: 3C Assay (AID 2283023); settings: primary human endothelial cells (HUVEC);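 further: cells read 24 h after compound dosing; fitted both ways against DMSO so a hit may be signal rise or drop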
Method in brief: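 HUVEC, 24 h post-dose; 10% TCA fix, 0.1% SRB stain, A560 nm. Bidirectional curve fit vs DMSO negative control.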

[3] = read-out: Matrix Metallopeptidase 1 (MMP1), MMP1 (gene 4312); experiment: BSK_BE3C_MMP1: BioMAP Diversity Plus: BE3C Assay for Matrix Metallopeptidase 1 (MMP1) Biomarker Activity (AID 2283024); settings: primary human bronchial epithelial cells; actives raise or lower the signal
Method in brief: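 ELISA measurement of MMP-1 after 24 h compound exposure of primary human bronchial epithelial cells. Changes in either direction fitted relative to DMSO; parallel SRB staining checked overt cytotoxicity.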

[4] = BSK_3C_Vis: BioMAP Diversity Plus: 3C Assay for Morphology Visualization (AID 2283025); settings: primary human endothelial cells (HUVEC);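 further: fitted both ways so gain or loss versus DMSO counts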;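 on AC50: light microscopy image of cell morphology used as background control; cells imaged 24 h after dosing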
Method in brief: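 Light-microscopy visualization of HUVEC cultures at 24 h post-treatment, with DMSO as baseline for bidirectional fitting.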

[5] = read-out: Pselectin, SELP (gene 6403); experiment: BSK_4H_Pselectin: BioMAP Diversity Plus: 4H Assay for Pselectin Biomarker Activity (AID 2283026); settings: primary human endothelial cells (HUVEC); actives raise or lower the signal
Method in brief: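 ELISA of surface P-selectin on HUVEC, 24 h after dosing, with parallel SRB staining (0.1% after 10% TCA fixation, 560 nm) for overt cytotoxicity. Activity fitted in both directions relative to DMSO.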

[6] = BSK_4H_SRB: Viability Assessment in the BioMAP Diversity Plus: 4H Assay (AID 2283027); settings: primary human endothelial cells (HUVEC);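 further: cells exposed to compound for 24 h before staining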;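 on AC50: curves fitted both ways versus DMSO so AC50 may be loss or gain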
Method in brief: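 HUVEC, 24 h post-dose; 10% TCA fix, 0.1% SRB stain, A560 nm. Total protein = overt cytotoxicity, parallel to biomarker read. Bidirectional fit vs DMSO baseline.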

[7] = BSK_BE3C_SRB: Viability Assessment in the BioMAP Diversity Plus: BE3C Assay (AID 2283028); settings: primary human bronchial epithelial cells;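 on AC50: fitted both ways so AC50 may mark signal gain or loss versus DMSO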
Method in brief: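 Primary human bronchial epithelium; chemical dosing, 24 h; 10% TCA fix, 0.1% SRB stain, A560; bidirectional fit vs DMSO baseline.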

[8] = read-out: Thrombomodulin, THBD (gene 7056); experiment: BSK_3C_Thrombomodulin: BioMAP Diversity Plus: 3C Assay for Thrombomodulin Biomarker Activity (AID 2283029); settings: primary human endothelial cells (HUVEC); actives raise or lower the signal
Method in brief: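 ELISA measurement of thrombomodulin on HUVEC surface 24 h after chemical dosing; activity fitted in both directions relative to DMSO vehicle.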

[9] = target: human Vitamin D Receptor (VDR), VDR (gene 7421) (UniProt P11473); experiment: ATG_VDR_TRANS: Attagene TRANS-FACTORIAL HepG2 Assay for human Vitamin D Receptor (VDR) (AID 2283022; active means hit-call score of the fitted dose curve at least 0.9, where 1 is the maximum)
human Vitamin D Receptor (VDR), VDR (gene 7421), sequence (P11473 whole entry, looked up, the tested form may be a part): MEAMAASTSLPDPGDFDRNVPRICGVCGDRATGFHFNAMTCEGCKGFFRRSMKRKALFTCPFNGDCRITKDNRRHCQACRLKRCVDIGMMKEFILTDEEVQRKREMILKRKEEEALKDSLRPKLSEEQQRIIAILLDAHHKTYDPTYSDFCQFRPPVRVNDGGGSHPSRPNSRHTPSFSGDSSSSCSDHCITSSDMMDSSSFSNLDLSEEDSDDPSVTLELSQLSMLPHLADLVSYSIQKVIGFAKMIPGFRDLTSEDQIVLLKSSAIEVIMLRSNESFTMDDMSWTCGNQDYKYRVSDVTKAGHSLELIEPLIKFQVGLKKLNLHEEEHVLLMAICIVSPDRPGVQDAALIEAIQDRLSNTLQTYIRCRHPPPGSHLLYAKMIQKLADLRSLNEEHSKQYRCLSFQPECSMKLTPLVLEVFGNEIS
Method in brief: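 RT-PCR/capillary electrophoresis read-out of reporter mRNA induction in transiently transfected HepG2; 24 h dosing; chimeric NR-Gal4 (TRANS format); gain-of-signal fit against DMSO baseline.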

[10] = read-out: Monokine induced gamma interferon (MIG), CXCL9 (gene 4283); experiment: BSK_3C_MIG: BioMAP Diversity Plus: 3C Assay for Monokine induced gamma interferon (MIG) Biomarker Activity (AID 2283021); settings: primary human endothelial cells (HUVEC); actives raise or lower the signal;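 on AC50: MIG protein level measured by immunoassay in the treated endothelial cultures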
Method in brief: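 ELISA measurement of MIG in human umbilical vein endothelial cells 24 h after treatment. Cytotoxicity tracked by SRB staining in parallel cultures; gain or loss of signal fitted relative to DMSO.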

Measured: AC50

c1ccc(Sc2ccccc2)cc1
active: [1] 20 µM | [2] 32.3 µM | [3] 0.016 µM | [4] 37.8 µM | [5] 29.6 µM | [6] 31.1 µM | [8] 20 µM
inactive: [7]

CC(C)(C)c1cccc(O)c1
not listed: [10]
inactive: all other assays above

CC1=CC(C)C(C=O)C(C)C1 (stereo not drawn) (tested in a mixture with another compound)
not listed: [9]
inactive: all other assays above

c1ccc2c(c1)-c1ccc3ccc4cccc5cc-2c1c3c45
active: [4] 4.52 µM
not listed: [10]
inactive: all other assays above

O=S(=O)(O)C(F)(F)C(F)(F)OC(F)(F)C(F)(F)F
inactive: [1] | [2] | [3] | [5] | [6] | [7] | [8]
active: [1] 5.95 µM | [3] 42.9 µM

CCn1cc(C(=O)O)c(=O)c2ccc(C)nc21
not listed: [4] | [10]
inactive: all other assays above

OCCN1CCOCC1
not listed: [9] | [10]
inactive: all other assays above

CCOC(=O)C=Cc1ccccc1
not listed: [10]
inactive: all other assays above

C[C@]12CC[C@@H]3c4ccc(O)cc4CC[C@H]3[C@@H]1CC[C@@H]2O
active: [4] 13.7 µM | [6] 12.4 µM
not listed: [2] | [10]
inactive: all other assays above

C=C(C)C(N)=O
not listed: [10]
inactive: all other assays above

NC(=O)c1c(Cl)cccc1Cl
not listed: [9] | [10]
inactive: all other assays above

C=C(F)C(=O)OC(C(F)(F)F)C(F)(F)F
not listed: [4] | [9]
inactive: all other assays above

CCOC(=O)CCCCCCCCC(=O)OCC
not listed: [9] | [10]
inactive: all other assays above

CC(=O)CCC=C(C)CCC=C(C)C
not listed: [9] | [10]
inactive: all other assays above

C=CC(=O)OCC(CO)(COC(=O)C=C)COC(=O)C=C
inactive: [8]
active: [1] 0.303 µM | [10] 602 nM | [2] 0.294 µM | [3] 3.22 µM | [4] 0.174 µM | [5] 0.341 µM | [6] 0.566 µM | [7] 20 µM

O=C1OC2(c3ccc(O)cc3Oc3cc(O)ccc32)c2ccccc21
active: [1] 20 µM
not listed: [10]
inactive: all other assays above

C=C1CC/C=C(\C)CC[C@@H]2[C@@H]1CC2(C)C
active: [1] 30.6 µM | [2] 29.8 µM | [3] 20 µM | [4] 14.5 µM | [5] 29.1 µM | [6] 31.9 µM
inactive: [9] | [7] | [8]

CC(=O)OC(C)(C)C1CC=C(C)CC1 (stereo not drawn)
active: [2] 31.5 µM | [4] 38.9 µM | [5] 31.2 µM | [6] 31 µM
inactive: [1] | [3] | [7] | [8]

From PubChem BioAssay (EPA / NIEHS)
